Caspase-1 inhib – allosteric or competitive inhibitors of human caspase-1. Potency, µM (series often up to 57.5 µM), without a hit: at the top dose activity change, negative = inhibition, hits mostly inhibitors. 75,000 compounds, 0.03% hits. Caspase-1 enzyme, Ac-WEHD-AFC fluorogenic rate;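 also: plate controls were vehicle for no effect and no substrate for full effect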
USP2a inhib – inhibitors of human ubiquitin-specific protease USP2a. O75604. USP2a enzymatic assay, qHTS inhibition. Potency, µM (top dose mostly 38.3 µM), for inactives: at the top dose activity change, negative = inhibition, most hits filed as inhibitors. 60,000 compounds, 0.1% hits. AID 927; also: nearly all actives have a fitted effect of over 60% in size
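USP2 core (20nM final) preincubated 30 min RT with compound, then Ub-PLA2 20nM and NBD C6-HPC 20uM final added; buffer 20mM Tris-HCl pH 8.0, 2mM CaCl2. Fluorescence Ex 460/Em 535 read at 0 and 2.5 h; normalized to NEM.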
Caspase-7 inhib – blocks human caspase-7 allosterically or competitively; P55210; recombinant caspase-7, Ac-DEVD-AFC fluorescence rate; Potency, µM (titrated, usually from 57.5 µM), without a hit: at the top dose activity change, negative = inhibition, most hits filed as inhibitors; 75,000 compounds, 0.02% hits; AID 889; active = well fitted inhibition curve with a large enough effect in the main read-out, with a control signal flat, not every such curve was filed as active; inconclusive = small, poorly fitted or top-dose-only effect, or a change in a side signal; also: % of control where 0% means no effect
* hit, by the source's call; ? = inconclusive; . = no result given; [ ] = remark or other dose. A selection: hits, their analogues and other compounds. The true share with any hit is near 0.12%. Unless noted, calls follow the shape of the dose curve; as a rule, active = well fitted curve in the direction sought with a large enough effect; inconclusive = small, poorly fitted or top-dose-only effect, or another doubt; inactive = no such curve, though single readings can be large; an effect the other way counts as inactive or inconclusive. Potency is read from the fitted curve at half-maximal effect.

SMILES	Caspase-1 inhib	USP2a inhib	Caspase-7 inhib
NCCc1cc(O)c(O)cc1O	-9.4%	13.5%	-16.2%
O=C(O)CN1CCN(CC(=O)O)CC(=O)[O][Hg][O]C(=O)C1	-2.1%[11.5 µM]	.	-2.2%[11.5 µM]
CCCCCCCCCCCCCC(=O)O[C@H]1[C@@H](C)[C@@]2(O)[C@@H](C=C(CO)C[C@]3(O)C(=O)C(C)=C[C@@H]23)C2C(C)(C)[C@]21OC(C)=O (stereo partly drawn)	4.0%	31.4%	0.1%
N[C@@H](Cc1cc(O)c(O)cc1O)C(=O)O	?	6.31µM*	?
C[C@@]12CC[C@H]3[C@@H](CC[C@@H]4C[C@H](O)CC[C@]43C)[C@H]1CC[C@H]2O	-0.2%	9.6%	0.9%
COc1cc2c(cc1OC)[C@@]13CCN4C=C5CCO[C@H]6CC(=O)N2[C@@H]1[C@@H]6[C@H]5C[C@H]43	-1.1%[11.5 µM]	.	-0.1%[11.5 µM]
CCN1C[C@]2(C)CC[C@@H](O)[C@]34[C@@H]5CC6[C@@H](OC)C[C@@](O)([C@H]5[C@@H]6O)[C@@H](C[C@@H]23)[C@H]14	-0.7%	1.5%	-0.2%
O=C1CN=C(c2cccs2)c2c(sc3c2CCCC3)N1	-2.2%	6.31µM*	-1.1%
C[C@]1(C(=O)O)[C@@H]2CC[C@@H](O2)[C@@]1(C)C(=O)O	2.4%	-2.7%	-0.6%
O=C1C=CC(=O)c2c(O)cccc21	20µM*	12.6µM*	?
O=C(O)[C@H]1CCN1	1.6%	1.5%	1.5%
N[C@H](Cc1ccc(N(CCCl)CCCl)cc1)C(=O)O	1.3%	7.1%	-1.9%
CN(N=O)c1ccc(O)c(O)c1	3.1%	12.6µM*	0.1%
NC(=O)CI	3.8%	25.1µM*	2.1%
CCn1nc(-c2cccs2)nc2c(=O)n(C)c(=O)nc1-2	0.794µM*	-6.6%	?
Cc1cc2c(s1)NC(=O)CN=C2c1cccs1	0.0%	-11.9%	-2.5%
O=C1C=Cc2ccccc2C1=O	-6.8%	.	-8.1%
Oc1ccc2c3c1O[C@@H]1c4[nH]c5c(c4C[C@@]4(O)[C@@H](C2)N(CC2CC2)CC[C@]314)C[C@]1(O)[C@@H]2Cc3ccc(O)c4c3[C@@]1(CCN2CC1CC1)[C@H]5O4	1.3%	?	-1.8%
